From PubChem BioAssay AID1159580 (chemical genetic matrix, 2015)
“And” between values parts separate entries of the source, which are not always exact repeats. Equal entries are not always repeated. Among all 5,500 compounds or so, about 2,000 (36%) were called active. Inconclusive results (about 18%) are left out. Cut-off read from the data, not from the text of the source: active = normalized growth mostly below about 0.91 (no sharp cut-off); inconclusive = no clear call, values can overlap the other calls; inactive = mostly above about 0.92. The list shows a part of the results.

Assay: chemical genetic growth profiling, strain panel (AID 1159580);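 note: tested at 20 µM; growth read once vehicle control cultures reached saturation at 30 °C; 1 = growth at the plate median or of vehicle wells; lower values mean less growth of the strain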
Details: S. cerevisiae deletion strains, growth OD

Measured: normalized growth

CN1CCCCC1c1ccc(-c2cccnc2)nc1 (stereo not given)
inactive: locus YAL013W, strain DEP1, stronger effect = lower value 1.01 | locus YAL021C, strain ccr4, stronger effect = lower value 0.987 | locus YAL026C, strain drs2, stronger effect = lower value 0.965 | locus YAL030W, strain snc1, stronger effect = lower value 0.984 | locus YBL061C, strain skt5, stronger effect = lower value 0.975 | locus YBR009C, strain hhf1, stronger effect = lower value 0.938 | locus YBR021W, strain FUR4, stronger effect = lower value 1.1 | locus YBR023C, strain chs3, stronger effect = lower value 0.99 | locus YBR171W, strain sec66, stronger effect = lower value 0.971 | locus YBR229C, strain ROT2, stronger effect = lower value 1.02 | locus YBR231C, strain swc5, stronger effect = lower value 0.982 | locus YBR279W, strain paf1, stronger effect = lower value 0.984 | locus YCL011C, strain gbp2, stronger effect = lower value 0.964 | locus YCL016C, strain dcc1, stronger effect = lower value 0.997 | locus YCL029C, strain bik1, stronger effect = lower value 0.97 | locus YCL061C, strain MRC1, stronger effect = lower value 0.98 | locus YCL069W, strain vba3, stronger effect = lower value 0.979 | locus YCR088W, strain abp1, stronger effect = lower value 0.994 | locus YDL005C, strain med2, stronger effect = lower value 0.964 | locus YDL035C, strain GPR1, stronger effect = lower value 1.01 | locus YDL040C, strain nat1, stronger effect = lower value 0.983 | locus YDL074C, strain BRE1, stronger effect = lower value 1.01 | locus YDL101C, strain DUN1, stronger effect = lower value 1.02 | locus YDL134C, strain PPH21, stronger effect = lower value 1.1 | locus YDL185W, strain tfp1, stronger effect = lower value 0.959 | locus YDL192W, strain arf1, stronger effect = lower value 0.983 | locus YDR001C, strain nth1, stronger effect = lower value 0.962 | locus YDR069C, strain doa4, stronger effect = lower value 0.962 | locus YDR101C, strain arx1, stronger effect = lower value 0.999 | locus YDR137W, strain rgp1, stronger effect = lower value 0.975 | locus YDR150W, strain NUM1, stronger effect = lower value 1.01 | locus YDR159W, strain sac3, stronger effect = lower value 0.927 | locus YDR162C, strain NBP2, stronger effect = lower value 1.07 | locus YDR195W, strain ref2 0.929 | locus YDR297W, strain sur2, stronger effect = lower value 0.967 | locus YDR318W, strain mcm21, stronger effect = lower value 1 | locus YDR334W, strain swr1, stronger effect = lower value 0.971 | locus YDR335W, strain msn5, stronger effect = lower value 0.99 | locus YDR388W, stronger effect = lower value 0.997 | locus YDR392W, strain spt3, stronger effect = lower value 0.874 | locus YDR502C, strain sam2, stronger effect = lower value 1.01 | locus YEL003W, strain gim4, stronger effect = lower value 0.979 | locus YEL037C, strain rad23, stronger effect = lower value 0.985 | locus YEL061C, strain CIN8 (second series), stronger effect = lower value 0.97 | locus YEL061C, strain CIN8, stronger effect = lower value 1.01 | locus YER015W, strain faa2, stronger effect = lower value 0.965 | locus YER016W, strain bim1, stronger effect = lower value 0.994 | locus YER110C, stronger effect = lower value 1 | locus YER111C, strain swi4, stronger effect = lower value 0.974 | locus YER155C, strain BEM2 (second series), stronger effect = lower value 0.971 | locus YER155C, strain BEM2, stronger effect = lower value 1.01 | locus YER167W, strain BCK2, stronger effect = lower value 1.03 | locus YFR010W, strain ubp6, stronger effect = lower value 0.969 | locus YGL078C, strain dbp3, stronger effect = lower value 0.996 | locus YGL086W, strain mad1, stronger effect = lower value 1.03 | locus YGL167C, strain pmr1, stronger effect = lower value 0.956 | locus YGL173C, strain kem1, stronger effect = lower value 0.973 | locus YGL227W, strain vid30, stronger effect = lower value 0.97 | locus YGL240W, strain doc1, stronger effect = lower value 0.965 | locus YGL248W, strain PDE1, stronger effect = lower value 1.01 | locus YGL253W, strain hxk2, stronger effect = lower value 0.992 | locus YGR135W, strain pre9, stronger effect = lower value 0.981 | locus YGR229C, strain SMI1, stronger effect = lower value 1.08 | locus YGR252W, strain gcn5, stronger effect = lower value 1.05 | locus YHR013C, strain ard1, stronger effect = lower value 0.929 | locus YHR027C, strain rpn1, stronger effect = lower value 0.984 | locus YHR030C, strain SLT2, stronger effect = lower value 0.995 and 1 | locus YHR079C, strain IRE1 (second series), stronger effect = lower value 0.998 | locus YHR079C, strain IRE1, stronger effect = lower value 0.988 | locus YHR094C, strain hxt1, stronger effect = lower value 1.02 | locus YHR129C, strain ARP1, stronger effect = lower value 1.02 | locus YHR142W, strain chs7, stronger effect = lower value 1 | locus YHR200W, strain rpn10, stronger effect = lower value 0.984 | locus YIL066C, strain RNR3, stronger effect = lower value 1.05 | locus YIL073C, strain SPO22, stronger effect = lower value 1.02 | locus YIL125W, strain kgd1, stronger effect = lower value 0.998 | locus YIR030C, strain dcg1, stronger effect = lower value 0.995 | locus YJL092W, strain hpr5, stronger effect = lower value 0.985 | locus YJL095W, strain BCK1 (second series), stronger effect = lower value 0.998 | locus YJL095W, strain BCK1, stronger effect = lower value 1.07 and 1.03 | locus YJL115W, strain asf1, stronger effect = lower value 0.991 | locus YJL129C, strain trk1, stronger effect = lower value 0.983 | locus YJL134W, strain LCB3, stronger effect = lower value 0.996 | locus YJL154C, strain vps35, stronger effect = lower value 0.994 | locus YJL164C, strain tpk1, stronger effect = lower value 1.02 | locus YJL166W, strain qcr8, stronger effect = lower value 0.983 | locus YJL168C, strain set2, stronger effect = lower value 0.996 | locus YJL187C, strain SWE1 (second series), stronger effect = lower value 1.04 | locus YJL187C, strain SWE1, stronger effect = lower value 0.979 | locus YJR043C, strain POL32, stronger effect = lower value 1.04 | locus YJR066W, strain TOR1, stronger effect = lower value 0.951 | locus YKL009W, strain mrt4, stronger effect = lower value 0.986 | locus YKL068W, stronger effect = lower value 0.997 | locus YKL085W, strain MDH1 (second series), stronger effect = lower value 1.01 | locus YKL085W, strain MDH1, stronger effect = lower value 1.01 | locus YKL160W, strain elf1, stronger effect = lower value 1.01 | locus YKL190W, strain CNB1, stronger effect = lower value 1.02 | locus YKR001C, strain vps1, stronger effect = lower value 0.996 | locus YKR026C, strain gcn3, stronger effect = lower value 0.967 | locus YKR091W, strain srl3, stronger effect = lower value 0.969 | locus YLL001W, strain dnm1, stronger effect = lower value 1 | locus YLL026W, stronger effect = lower value 1 | locus YLL041C, strain sdh2, stronger effect = lower value 0.991 | locus YLR027C, strain aat2, stronger effect = lower value 0.979 | locus YLR039C, strain RIC1, stronger effect = lower value 1.07 | locus YLR058C, strain SHM2, stronger effect = lower value 1.02 | locus YLR102C, strain apc9, stronger effect = lower value 0.999 | locus YLR113W, strain HOG1, stronger effect = lower value 1.03 | locus YLR221C, strain rsa3, stronger effect = lower value 0.994 | locus YLR258W, strain gsy2, stronger effect = lower value 0.985 | locus YLR262C, strain YPT6 (second series), stronger effect = lower value 1.01 | locus YLR262C, strain YPT6, stronger effect = lower value 1.04 | locus YLR268W, strain sec22, stronger effect = lower value 1.01 | locus YLR320W, strain mms22, stronger effect = lower value 0.993 | locus YLR330W, strain CHS5, stronger effect = lower value 1.01 | locus YLR342W, strain FKS1 (second series), stronger effect = lower value 1.06 | locus YLR342W, strain FKS1, stronger effect = lower value 0.971 | locus YLR357W, strain rsc2, stronger effect = lower value 0.968 | locus YLR370C, strain arc18, stronger effect = lower value 0.966 | locus YLR371W, strain rom2, stronger effect = lower value 0.971 | locus YLR384C, strain iki3, stronger effect = lower value 0.993 | locus YLR418C, strain cdc73, stronger effect = lower value 1.05 | locus YML016C, strain PPZ1, stronger effect = lower value 1.01 | locus YML032C, strain rad52, stronger effect = lower value 0.997 | locus YML120C, strain ndi1, stronger effect = lower value 0.984 | locus YML124C, strain tub3, stronger effect = lower value 0.998 | locus YMR058W, strain fet3, stronger effect = lower value 0.97 | locus YMR078C, strain ctf18, stronger effect = lower value 0.999 | locus YMR125W, strain sto1, stronger effect = lower value 0.942 | locus YMR129W, stronger effect = lower value 0.974 | locus YMR205C, strain PFK2, stronger effect = lower value 0.934 | locus YMR223W, strain ubp8, stronger effect = lower value 0.987 | locus YMR231W, strain pep5, stronger effect = lower value 0.967 | locus YMR307W, strain GAS1, stronger effect = lower value 1.19 | locus YNL067W, strain RPL9B, stronger effect = lower value 1.05 | locus YNL071W, strain lat1, stronger effect = lower value 0.993 | locus YNL183C, strain NPR1, stronger effect = lower value 0.979 | locus YNL209W, strain ssb2, stronger effect = lower value 0.966 | locus YNL233W, strain BNI4, stronger effect = lower value 1.07 | locus YNL248C, strain rpa49, stronger effect = lower value 1.02 | locus YNL250W, strain rad50, stronger effect = lower value 0.988 | locus YNL271C, strain bni1, stronger effect = lower value 0.988 | locus YNL298W, strain CLA4, stronger effect = lower value 1 | locus YNL307C, strain MCK1, stronger effect = lower value 1 | locus YNL322C, strain KRE1 (second series), stronger effect = lower value 0.971 | locus YNR049C, strain mso1, stronger effect = lower value 0.986 | locus YNR052C, strain pop2, stronger effect = lower value 0.993 | locus YOL006C, strain TOP1, stronger effect = lower value 1.11 | locus YOL012C, strain htz1 1.24 | locus YOL147C, strain pex11, stronger effect = lower value 1.01 | locus YOR001W, strain rrp6, stronger effect = lower value 1.02 | locus YOR061W, strain CKA2, stronger effect = lower value 1.01 | locus YOR069W, strain VPS5, stronger effect = lower value 1 | locus YOR070C, strain gyp1, stronger effect = lower value 0.997 | locus YOR080W, strain dia2, stronger effect = lower value 0.966 | locus YOR083W, strain WHI5, stronger effect = lower value 1.01 | locus YOR106W, strain vam3, stronger effect = lower value 1 | locus YOR136W, strain idh2, stronger effect = lower value 0.995 | locus YOR144C, strain elg1, stronger effect = lower value 1.01 | locus YOR184W, strain ser1, stronger effect = lower value 1.02 | locus YOR231W, strain MKK1, stronger effect = lower value 0.992 | locus YOR265W, strain rbl2, stronger effect = lower value 1.01 | locus YOR270C, strain vph1, stronger effect = lower value 0.974 | locus YOR290C, strain snf2, stronger effect = lower value 0.923 | locus YOR316C, strain cot1, stronger effect = lower value 0.99 | locus YPL051W, strain arl3, stronger effect = lower value 1.01 | locus YPL078C, strain atp4, stronger effect = lower value 0.999 | locus YPL106C, strain sse1, stronger effect = lower value 0.934 | locus YPL240C, strain hsp82, stronger effect = lower value 0.981 | locus YPL256C, strain CLN2, stronger effect = lower value 0.977 | locus YPR119W, strain clb2, stronger effect = lower value 1 | locus YPR141C, strain kar3, stronger effect = lower value 0.986 | locus YPR163C, strain tif3, stronger effect = lower value 0.998 | locus YPR167C, strain met16, stronger effect = lower value 0.999 | strain wtn01, stronger effect = lower value 0.983
